Measured values reported in PubChem BioAssay (NCI).
About 79,000 compounds went through this panel and 15% of them were active in at least one assay; those are over-represented in the sample as a whole. Active and inactive are the calls of the source. Rule as the data show it: active = growth inhibition above about 70%; inactive = the rest.

Assay: NCI Yeast Anticancer Drug Screen. Data for the cln2 rad14 strain (AID 165);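 also: 0% = growth equal to vehicle treated cultures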
Conditions: S. cerevisiae cln2 rad14 strain, at 50.0 µM (retest, dose inferred, filed as 5.0), active compounds read high
In short: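 Strain: cln2 rad14 yeast, altered in cell cycle control and DNA damage repair. Read-out: growth inhibition vs vehicle.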
For c1ccc(NC2=NCCN2)nc1, the growth inhibition was 49% (inactive). For C[CH2][Sn]([CH2]C)([CH2]C)[O]C(=O)CO, the growth inhibition was 93% (active). With CC12CCC(O)CC1CCC1C2CCC2(C)C1CC1CC(=O)OC12 (stereo not drawn) the growth inhibition was 99% (active). For Nc1ccc(N=Nc2ccccc2)cc1, the growth inhibition was 50% (inactive). For C[n+]1c(/C=C/c2ccc(O)c3ncccc23)[se]c2ccccc21, the growth inhibition was 88% (active). In the case of COC(=O)C1=C(C)N2CCSC2(C)C(C(=O)OC)C1c1cccc(Cl)c1 (stereo not drawn), the growth inhibition is reported as 66% (inactive). With O=[N+]([O-])/C=C/c1ccccc1 the growth inhibition was 100% (active). In the case of CC12CCC(O)CC1CCC1C2CCC2(C)C(C(=O)CC(O)C(F)(F)F)CCC12 (stereo not drawn), the growth inhibition is reported as 66% (inactive). With CC(C)NCC(O)c1ccc(O)c(O)c1.[Pt].c1ccc([PH+](c2ccccc2)c2ccccc2)cc1.c1ccc([PH+](c2ccccc2)c2ccccc2)cc1 the growth inhibition was 86% (active). For CCOC(=O)/C(=C\c1ccc(C(=O)OC)cc1)[Se]c1ccccc1, the growth inhibition was 44% (inactive). With CC/C(=C/c1ccc2c(c1)OCO2)[N+](=O)[O-] the growth inhibition was 100% (active). For CCOC(=O)C1=C(C)NC(=O)NC1c1ccc(N(CCCl)CCCl)cc1Cl (stereo not drawn), the growth inhibition was 74% (active). For S=C(S)N1CCOCC1, the growth inhibition was 75% (active). For CCOC(=O)c1ccccc1N, the growth inhibition was -4% (inactive). With C[n+]1c(/C=C/c2ccc(O)c(O)c2)[se]c2ccccc21 the growth inhibition was 53% (inactive). In the case of CS(=O)(=O)[O-].CS(=O)(=O)[O-].NC1CCCCC1N.[Pt+4] (stereo not drawn), the growth inhibition is reported as 99% (active). For COc1ccc2c(c1O)-c1cccc3c1[C@@H](C2)N(CCCl)CC3, the growth inhibition was 66% (inactive). For COC(=O)CC1(C(=O)O)CC2(Cl)C(Cl)=C(Cl)C1(Cl)C2(Cl)Cl (stereo not drawn), the growth inhibition was 56% (inactive).
